# Laboratory results as given in PubChem BioAssay (EPA / NIEHS).
# “And” between values parts separate entries of the source, which are not always exact repeats. Identical values can stand only once. Results filed as inconclusive are left out. Some structures have more than one record in an assay (separate samples or runs), and their calls can disagree. The source made the active and inactive calls. How the source made its calls, unless noted: active means hit-call score of the fitted dose curve at least 0.9, where 1 is the maximum; inconclusive means response in the unintended direction; inactive means score below 0.9.
# What was measured:
# [1] = target: human Peroxisome Proliferator-activated Receptor alpha (PPARa), PPARA (gene 5465) (UniProt Q07869); experiment: ATG_PPARa_TRANS: Attagene TRANS-FACTORIAL HepG2 Assay for human Peroxisome Proliferator-activated Receptor alpha (PPARa) (AID 2283001)
# Procedure, shortened: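 HepG2, transient MRTU transfection, 24 h treatment. RT-PCR → FAM labelling → capillary electrophoresis. Fit vs DMSO, positive direction.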
# [2] = target: Peroxisome proliferator-activated receptor gamma (Homo sapiens) (UniProt P37231); experiment: ATG_PPARg_TRANS: Attagene TRANS-FACTORIAL HepG2 Assay for human Peroxisome Proliferator-activated Receptor-gamma (PPARg) (AID 2283007)
# Procedure, shortened: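 HepG2 cells are transiently transfected with GAL4-UAS reporter units driven by chimeric NR-Gal4 fusions and dosed for 24 h. Reporter mRNA is quantified by RT-PCR, 6-FAM labelling, HpaI digestion and capillary electrophoresis. Induction is scored against DMSO.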
# [3] = target: human Thyroid Receptor alpha (THRa1), THRA (gene 7067) (UniProt P10827); experiment: ATG_THRa1_TRANS: Attagene TRANS-FACTORIAL HepG2 Assay for human Thyroid Receptor alpha (THRa1) (AID 2283014)
# Procedure, shortened: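 Measured here is mRNA from a GAL4-UAS reporter in transfected HepG2 cells carrying a Gal4-fused receptor, 24 h post-dose. DMSO served as negative control and baseline.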
# [4] = target: Nuclear receptor subfamily 1 group I member 2 (Homo sapiens) (UniProt O75469); experiment: ATG_PXR_TRANS: Attagene TRANS-FACTORIAL HepG2 Assay for human Pregnane X Receptor (PXR) (AID 2283008)
# Procedure, shortened: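 Transient HepG2 transfectants carrying multiplexed reporter transcription units; PXR activity read through a Gal4 chimera. 24 h exposure. RT-PCR/CE fluorescence; upward curve fit referenced to DMSO.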
# [5] = target: Retinoic acid receptor RXR-alpha (Homo sapiens) (UniProt P19793); experiment: ATG_RXRa_TRANS: Attagene TRANS-FACTORIAL HepG2 Assay for human Retinoid X Receptor alpha (RXRa) (AID 2283012)
# Procedure, shortened: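 TRANS format reporting activity of exogenous RXRa-Gal4 chimera in transiently transfected HepG2, 24 h exposure. Reporter transcripts quantified by RT-PCR with capillary electrophoresis, with gain of signal scored relative to DMSO.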
# [6] = target: human Peroxisome Proliferator-activated Receptor delta (PPARd), PPARD (gene 5467) (UniProt Q03181); experiment: ATG_PPARd_TRANS: Attagene TRANS-FACTORIAL HepG2 Assay for human Peroxisome Proliferator-activated Receptor delta (PPARd) (AID 2283002)
# Procedure, shortened: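 HepG2 cells transiently transfected with GAL4-UAS multiplexed reporter units driven by exogenous chimeric NR-GAL4 proteins; 24 h compound exposure. Reporter mRNA measured by RT-PCR, 6-FAM primer extension, HpaI digestion and capillary electrophoresis; gain of signal fitted relative to DMSO.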
# [7] = target: human RAR-related Orphan Receptor beta (RORb), RORB (gene 6096) (UniProt Q92753); experiment: ATG_RORb_TRANS: Attagene TRANS-FACTORIAL HepG2 Assay for human RAR-related Orphan Receptor beta (RORb) (AID 2283010)
# Procedure, shortened: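 Read-out is reporter mRNA induction, quantified by RT-PCR with fluorescent capillary electrophoresis, 24 h post-dose in transiently transfected HepG2 expressing exogenous NR-Gal4 chimera. Activity fitted upward versus DMSO.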
# [8] = target: human RAR-related Orphan Receptor gamma (RORg), RORC (gene 6097) (UniProt P51449); experiment: ATG_RORg_TRANS: Attagene TRANS-FACTORIAL HepG2 Assay for human RAR-related Orphan Receptor gamma (RORg) (AID 2283011)
# Procedure, shortened: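 Chimeric RORg-Gal4 transactivation in transfected HepG2; 24 h exposure; RT-PCR/capillary electrophoresis readout of reporter mRNA, DMSO baseline.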
# [9] = target: human Retinoid X Receptor beta (RXRb), RXRB (gene 6257) (UniProt P28702); experiment: ATG_RXRb_TRANS: Attagene TRANS-FACTORIAL HepG2 Assay for human Retinoid X Receptor beta (RXRb) (AID 2283013)
# Procedure, shortened: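 Readout is reporter transcript induction after 24 h dosing. It is measured by RT-PCR of total RNA followed by fluorescent capillary electrophoresis. HepG2 liver cells carry transfected multiple reporter units driven by an exogenous RXRb-Gal4 fusion; activity is relative to DMSO.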
# [10] = read-out: Intercellular Adhesion Molecule 1 (ICAM1), ICAM1 (gene 3383); experiment: BSK_3C_ICAM1: BioMAP Diversity Plus: 3C Assay for Intercellular Adhesion Molecule 1 (ICAM1) Biomarker Activity (AID 2283003; active means hit-call score of the fitted dose curve at least 0.9, where 1 is the maximum; inactive means score below 0.9); conditions: primary human endothelial cells (HUVEC); actives raise or lower the signal
# Procedure, shortened: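 ELISA readout of ICAM1 in human umbilical vein endothelial cells in the 3C system, taken 24 h post-dose. Gain or loss of signal versus DMSO was fitted in both directions, with SRB total-protein staining run in parallel.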
# [11] = target: human Retinoic Acid Receptor beta (RARb), RARB (gene 5915) (UniProt P10826); experiment: ATG_RARb_TRANS: Attagene TRANS-FACTORIAL HepG2 Assay for human Retinoic Acid Receptor beta (AID 2283004)
# Procedure, shortened: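 Fluorescent capillary-electrophoresis detection of GAL4-UAS reporter mRNA defines the endpoint, with induction over DMSO-treated wells scored as activity. Transiently transfected human hepatoma HepG2 cells expressing exogenous NR–Gal4 proteins are exposed to test chemicals for 24 h.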
# [12] = target: Retinoic acid receptor alpha (Homo sapiens) (UniProt P10276); experiment: ATG_RARa_TRANS: Attagene TRANS-FACTORIAL HepG2 Assay for human Retinoic Acid Receptor alpha (RARa) (AID 2283005)
# Procedure, shortened: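 HepG2 transiently transfected with multiplex GAL4-UAS reporter units including a human RARa–GAL4 chimera; 24 h compound exposure. Reporter mRNA quantified by RT-PCR, 6-FAM labeling and capillary electrophoresis; gain of signal versus DMSO.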
# [13] = BSK_3C_Proliferation: Cell Proliferation Assessment in the BioMAP Diversity Plus: 3C Assay (AID 2283006; active means hit-call score of the fitted dose curve at least 0.9, where 1 is the maximum; inactive means score below 0.9;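 further: potency may reflect either rise or fall in cell number versus DMSO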); conditions: primary human endothelial cells (HUVEC)
# Procedure, shortened: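 Proliferation as total protein: sulforhodamine B (0.1%) stain of TCA-fixed subconfluent human umbilical vein endothelial cells, absorbance 560 nm, 48 h after dosing. Activity fitted in both directions against DMSO baseline.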
# [14] = target: human Retinoic Acid Receptor gamma (RARg), RARG (gene 5916) (UniProt P13631); experiment: ATG_RARg_TRANS: Attagene TRANS-FACTORIAL HepG2 Assay for human Retinoic Acid Receptor gamma (RARg) (AID 2283009)
# Procedure, shortened: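 Transactivation of exogenous RARg-Gal4 fusion measured as reporter transcript induction after 24 h in transfected HepG2 cells. RNA reverse-transcribed, amplified, fluorescently labeled and resolved by capillary electrophoresis; increase relative to DMSO.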
# [15] = read-out: E-selectin (Homo sapiens) (UniProt P16581); experiment: BSK_3C_Eselectin: BioMAP Diversity Plus: 3C Assay for Eselectin Biomarker Activity (AID 2283015; active means hit-call score of the fitted dose curve at least 0.9, where 1 is the maximum; inactive means score below 0.9;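 on outcome: cell surface E-selectin protein quantified by ELISA 24 h after dosing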); conditions: primary human endothelial cells (HUVEC); actives raise or lower the signal
# Procedure, shortened: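 Endpoint derived by bidirectional fitting against DMSO vehicle; signal is ELISA-detected E-selectin from primary HUVEC at 24 h post-dosing, with parallel SRB staining (0.1% SRB, 560 nm) flagging cytotoxicity.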
# [16] = read-out: Interleukin-1 alpha (IL1a), IL1A (gene 3552); experiment: BSK_BE3C_IL1a: BioMAP Diversity Plus: BE3C Assay for Interleukin-1 alpha (IL1a) Biomarker Activity (AID 2283016; active means hit-call score of the fitted dose curve at least 0.9, where 1 is the maximum; inactive means score below 0.9); conditions: primary human bronchial epithelial cells; actives raise or lower the signal
# Procedure, shortened: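 IL-1a measured by ELISA after 24 h treatment of human primary bronchial epithelial cells, with gain or loss of signal fitted versus DMSO. Parallel cultures stained with SRB gauge overt cytotoxicity.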
# [17] = read-out: Monocyte Chemoattractant Protein-1 (MCP1), CCL2 (gene 6347); experiment: BSK_3C_MCP1: BioMAP Diversity Plus: 3C Assay for Monocyte Chemoattractant Protein-1 (MCP1) Biomarker Activity (AID 2283017; active means hit-call score of the fitted dose curve at least 0.9, where 1 is the maximum; inactive means score below 0.9); conditions: primary human endothelial cells (HUVEC); actives raise or lower the signal
# Procedure, shortened: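 Using human vascular primary endothelium, researchers measured MCP-1 by ELISA 24 h after treatment, with DMSO serving as negative control for bidirectional fitting.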
# [18] = read-out: Monocyte Chemoattractant Protein-1 (MCP1), CCL2 (gene 6347); experiment: BSK_4H_MCP1: BioMAP Diversity Plus: 4H Assay for Monocyte Chemoattractant Protein-1 (MCP1) Biomarker Activity (AID 2283018; active means hit-call score of the fitted dose curve at least 0.9, where 1 is the maximum; inactive means score below 0.9); conditions: primary human endothelial cells (HUVEC); actives raise or lower the signal
# Procedure, shortened: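 ELISA of MCP-1 (CCL2) 24 h after chemical dosing of HUVEC in the BioMAP 4H system. Gain or loss versus DMSO fitted; parallel SRB staining (560 nm) tracked overt cytotoxicity.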
# [19] = read-out: Human Leukocyte Antigen - DR isotype (HLADR), HLA-DRA (gene 3122); experiment: BSK_3C_HLADR: BioMAP Diversity Plus: 3C Assay for Human Leukocyte Antigen - DR isotype (HLADR) Biomarker Activity (AID 2283019; active means hit-call score of the fitted dose curve at least 0.9, where 1 is the maximum; inactive means score below 0.9;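 on outcome: ELISA of cell-surface HLA-DR on HUVEC 24 h after dosing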); conditions: primary human endothelial cells (HUVEC); actives raise or lower the signal
# Procedure, shortened: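 Compound added to primary HUVEC cultures, 24 h incubation, then HLA-DR determined by ELISA; endpoint derived by bidirectional fitting relative to DMSO negative control.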
# [20] = read-out: Interleukin-8 (IL8), CXCL8 (gene 3576); experiment: BSK_3C_IL8: BioMAP Diversity Plus: 3C Assay for Interleukin-8 (IL8) Biomarker Activity (AID 2283020; active means hit-call score of the fitted dose curve at least 0.9, where 1 is the maximum; inactive means score below 0.9); conditions: primary human endothelial cells (HUVEC); actives raise or lower the signal
# Procedure, shortened: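 IL-8 was measured by ELISA in HUVEC cultures 24 h after chemical dosing, with gain or loss of signal fitted relative to DMSO. Parallel SRB total-protein staining tracked overt cytotoxicity.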
# Sequence of Nuclear receptor subfamily 1 group I member 2 (Homo sapiens) (O75469 whole entry, looked up, the tested form may be a part): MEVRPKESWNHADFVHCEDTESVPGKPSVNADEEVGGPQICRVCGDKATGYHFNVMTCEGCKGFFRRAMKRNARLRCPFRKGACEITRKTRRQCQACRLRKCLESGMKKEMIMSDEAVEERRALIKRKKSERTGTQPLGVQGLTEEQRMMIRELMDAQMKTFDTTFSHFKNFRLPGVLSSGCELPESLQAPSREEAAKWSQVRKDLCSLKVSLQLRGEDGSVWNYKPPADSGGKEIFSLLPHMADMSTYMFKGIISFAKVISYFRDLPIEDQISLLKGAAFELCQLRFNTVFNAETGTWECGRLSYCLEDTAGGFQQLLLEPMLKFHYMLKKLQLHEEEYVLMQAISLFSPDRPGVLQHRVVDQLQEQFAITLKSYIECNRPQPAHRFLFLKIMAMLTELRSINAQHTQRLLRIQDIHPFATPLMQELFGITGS
# Sequence of human RAR-related Orphan Receptor beta (RORb), RORB (gene 6096) (Q92753 whole entry, looked up, the tested form may be a part): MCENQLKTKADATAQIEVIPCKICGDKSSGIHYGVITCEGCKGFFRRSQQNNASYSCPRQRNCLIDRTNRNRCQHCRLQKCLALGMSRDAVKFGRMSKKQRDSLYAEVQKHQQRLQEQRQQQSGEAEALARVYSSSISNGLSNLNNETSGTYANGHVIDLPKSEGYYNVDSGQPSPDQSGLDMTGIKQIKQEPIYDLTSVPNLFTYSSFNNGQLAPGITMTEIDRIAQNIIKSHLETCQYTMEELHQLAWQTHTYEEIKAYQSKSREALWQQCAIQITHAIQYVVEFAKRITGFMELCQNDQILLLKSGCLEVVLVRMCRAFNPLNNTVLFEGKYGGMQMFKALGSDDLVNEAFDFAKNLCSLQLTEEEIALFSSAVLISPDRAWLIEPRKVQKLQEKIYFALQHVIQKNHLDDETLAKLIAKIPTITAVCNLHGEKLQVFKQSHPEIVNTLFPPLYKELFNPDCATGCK
# Sequence of human RAR-related Orphan Receptor gamma (RORg), RORC (gene 6097) (P51449 whole entry, looked up, the tested form may be a part): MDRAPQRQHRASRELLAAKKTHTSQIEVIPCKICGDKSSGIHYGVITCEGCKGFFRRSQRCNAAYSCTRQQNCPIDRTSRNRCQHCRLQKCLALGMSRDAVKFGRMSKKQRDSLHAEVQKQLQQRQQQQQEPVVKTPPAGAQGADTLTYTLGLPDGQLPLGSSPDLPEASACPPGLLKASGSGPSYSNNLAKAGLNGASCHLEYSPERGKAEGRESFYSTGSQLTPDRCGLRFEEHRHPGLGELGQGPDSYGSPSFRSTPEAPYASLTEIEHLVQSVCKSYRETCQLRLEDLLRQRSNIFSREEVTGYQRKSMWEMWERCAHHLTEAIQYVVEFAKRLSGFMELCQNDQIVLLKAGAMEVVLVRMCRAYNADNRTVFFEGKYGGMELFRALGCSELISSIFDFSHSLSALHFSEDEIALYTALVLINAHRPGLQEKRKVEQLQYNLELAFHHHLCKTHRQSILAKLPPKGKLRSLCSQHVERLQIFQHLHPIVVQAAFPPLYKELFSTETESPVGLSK
# Sequence of human Retinoic Acid Receptor gamma (RARg), RARG (gene 5916) (P13631 whole entry, looked up, the tested form may be a part): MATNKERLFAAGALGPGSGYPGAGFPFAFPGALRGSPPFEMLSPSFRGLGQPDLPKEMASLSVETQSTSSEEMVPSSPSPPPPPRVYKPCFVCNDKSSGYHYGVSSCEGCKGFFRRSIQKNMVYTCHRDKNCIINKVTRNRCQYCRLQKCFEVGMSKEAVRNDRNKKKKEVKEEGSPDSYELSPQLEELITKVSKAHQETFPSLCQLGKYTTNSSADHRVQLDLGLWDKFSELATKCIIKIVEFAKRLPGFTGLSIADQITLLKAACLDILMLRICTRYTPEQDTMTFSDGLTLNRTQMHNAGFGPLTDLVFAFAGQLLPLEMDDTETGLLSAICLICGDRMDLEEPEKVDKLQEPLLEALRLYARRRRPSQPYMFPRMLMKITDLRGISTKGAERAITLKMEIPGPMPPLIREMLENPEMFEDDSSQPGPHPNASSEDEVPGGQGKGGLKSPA
# Sequence of human Retinoid X Receptor beta (RXRb), RXRB (gene 6257) (P28702 whole entry, looked up, the tested form may be a part): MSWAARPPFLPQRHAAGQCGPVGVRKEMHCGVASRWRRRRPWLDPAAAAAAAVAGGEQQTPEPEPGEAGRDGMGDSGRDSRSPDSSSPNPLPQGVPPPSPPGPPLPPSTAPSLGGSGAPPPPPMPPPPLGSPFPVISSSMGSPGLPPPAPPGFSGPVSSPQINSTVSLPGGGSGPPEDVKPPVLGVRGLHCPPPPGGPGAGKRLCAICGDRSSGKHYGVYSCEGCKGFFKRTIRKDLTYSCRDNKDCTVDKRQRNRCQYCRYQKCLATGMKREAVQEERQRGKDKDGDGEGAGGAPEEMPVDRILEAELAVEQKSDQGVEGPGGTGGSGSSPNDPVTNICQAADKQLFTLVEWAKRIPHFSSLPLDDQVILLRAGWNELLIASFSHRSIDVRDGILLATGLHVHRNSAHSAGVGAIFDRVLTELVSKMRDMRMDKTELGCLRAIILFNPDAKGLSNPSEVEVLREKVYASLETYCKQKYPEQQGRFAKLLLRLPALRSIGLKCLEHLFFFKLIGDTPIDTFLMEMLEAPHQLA
# Sequence of human Thyroid Receptor alpha (THRa1), THRA (gene 7067) (P10827 whole entry, looked up, the tested form may be a part): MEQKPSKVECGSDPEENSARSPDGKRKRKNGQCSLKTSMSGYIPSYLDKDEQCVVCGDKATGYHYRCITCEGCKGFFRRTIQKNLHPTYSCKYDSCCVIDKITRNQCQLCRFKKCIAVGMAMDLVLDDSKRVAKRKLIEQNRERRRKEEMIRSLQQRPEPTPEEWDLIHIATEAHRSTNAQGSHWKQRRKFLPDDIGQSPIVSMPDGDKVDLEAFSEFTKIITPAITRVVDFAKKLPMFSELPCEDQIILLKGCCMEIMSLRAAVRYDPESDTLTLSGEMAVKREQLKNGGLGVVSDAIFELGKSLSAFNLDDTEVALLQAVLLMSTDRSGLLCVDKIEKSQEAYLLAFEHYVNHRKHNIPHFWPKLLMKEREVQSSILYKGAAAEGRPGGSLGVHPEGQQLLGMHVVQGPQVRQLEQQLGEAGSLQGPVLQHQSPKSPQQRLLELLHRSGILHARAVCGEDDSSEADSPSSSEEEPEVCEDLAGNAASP
# Sequence of Retinoic acid receptor RXR-alpha (Homo sapiens) (P19793 whole entry, looked up, the tested form may be a part): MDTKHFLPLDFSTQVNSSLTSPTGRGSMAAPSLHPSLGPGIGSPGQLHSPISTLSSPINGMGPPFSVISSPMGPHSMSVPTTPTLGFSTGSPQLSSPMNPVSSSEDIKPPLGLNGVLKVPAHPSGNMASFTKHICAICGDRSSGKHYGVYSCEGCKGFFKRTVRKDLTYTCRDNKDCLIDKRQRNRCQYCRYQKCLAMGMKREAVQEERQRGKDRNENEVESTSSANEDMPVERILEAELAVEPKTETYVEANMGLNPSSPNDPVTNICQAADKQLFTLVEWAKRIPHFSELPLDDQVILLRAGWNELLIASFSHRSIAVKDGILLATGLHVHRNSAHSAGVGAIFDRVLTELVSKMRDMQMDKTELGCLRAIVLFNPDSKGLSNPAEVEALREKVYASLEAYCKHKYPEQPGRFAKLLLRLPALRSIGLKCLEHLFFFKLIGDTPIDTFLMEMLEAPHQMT
# Sequence of human Peroxisome Proliferator-activated Receptor delta (PPARd), PPARD (gene 5467) (Q03181 whole entry, looked up, the tested form may be a part): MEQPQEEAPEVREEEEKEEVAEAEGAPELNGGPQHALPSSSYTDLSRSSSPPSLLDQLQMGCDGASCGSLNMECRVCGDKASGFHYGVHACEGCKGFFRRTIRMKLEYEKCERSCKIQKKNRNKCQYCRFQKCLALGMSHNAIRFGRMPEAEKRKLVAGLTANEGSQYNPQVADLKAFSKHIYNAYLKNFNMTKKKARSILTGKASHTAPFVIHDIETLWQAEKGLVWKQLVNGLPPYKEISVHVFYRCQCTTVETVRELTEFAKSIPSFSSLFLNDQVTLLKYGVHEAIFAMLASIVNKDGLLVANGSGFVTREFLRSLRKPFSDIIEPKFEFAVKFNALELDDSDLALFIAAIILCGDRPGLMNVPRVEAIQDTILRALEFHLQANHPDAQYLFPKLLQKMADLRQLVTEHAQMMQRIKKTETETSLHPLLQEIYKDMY
# Sequence of E-selectin (Homo sapiens) (P16581 whole entry, looked up): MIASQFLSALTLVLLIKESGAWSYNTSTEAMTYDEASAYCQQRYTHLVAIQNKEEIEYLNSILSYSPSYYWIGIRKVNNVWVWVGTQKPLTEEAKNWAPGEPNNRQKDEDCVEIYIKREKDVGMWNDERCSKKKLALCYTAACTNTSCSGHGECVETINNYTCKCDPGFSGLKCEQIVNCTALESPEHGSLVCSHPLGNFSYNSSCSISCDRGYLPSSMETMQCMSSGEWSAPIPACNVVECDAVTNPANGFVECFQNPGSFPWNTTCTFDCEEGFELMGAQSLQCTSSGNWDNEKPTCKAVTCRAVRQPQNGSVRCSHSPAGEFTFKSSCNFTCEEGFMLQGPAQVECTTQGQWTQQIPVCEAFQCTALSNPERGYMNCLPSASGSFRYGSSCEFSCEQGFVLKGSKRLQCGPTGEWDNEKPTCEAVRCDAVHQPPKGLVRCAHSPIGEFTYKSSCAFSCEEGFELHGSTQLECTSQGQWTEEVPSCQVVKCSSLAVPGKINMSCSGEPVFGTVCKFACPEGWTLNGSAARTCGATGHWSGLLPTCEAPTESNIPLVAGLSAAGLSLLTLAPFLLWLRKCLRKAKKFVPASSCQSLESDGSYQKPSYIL
# Sequence of Peroxisome proliferator-activated receptor gamma (Homo sapiens) (P37231 whole entry, looked up, the tested form may be a part): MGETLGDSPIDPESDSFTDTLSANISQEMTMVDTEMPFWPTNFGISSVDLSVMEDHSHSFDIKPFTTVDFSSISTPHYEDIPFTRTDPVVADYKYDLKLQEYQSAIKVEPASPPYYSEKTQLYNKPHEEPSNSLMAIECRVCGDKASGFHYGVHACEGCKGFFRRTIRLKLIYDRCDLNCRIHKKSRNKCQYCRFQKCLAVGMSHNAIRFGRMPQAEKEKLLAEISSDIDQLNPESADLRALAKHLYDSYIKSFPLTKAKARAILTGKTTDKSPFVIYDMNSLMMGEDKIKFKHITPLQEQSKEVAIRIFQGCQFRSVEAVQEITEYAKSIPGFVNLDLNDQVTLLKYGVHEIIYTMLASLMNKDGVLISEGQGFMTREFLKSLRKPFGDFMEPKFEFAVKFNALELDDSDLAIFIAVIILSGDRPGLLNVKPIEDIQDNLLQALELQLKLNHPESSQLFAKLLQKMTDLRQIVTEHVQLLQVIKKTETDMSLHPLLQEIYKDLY
smiles,measurement,setting,value
CC(=[OH+])/C=C(/C)[O-].CC(=[OH+])/C=C(/C)[O-].CC(=[OH+])/C=C(/C)[O-].[Fe],outcome,[1],inactive
same,outcome,[2],inactive
same,outcome,[3],inactive
Cc1ccc(N)cc1Cl,outcome,[1],inactive
same,outcome,[2],inactive
same,outcome,[4],inactive
same,outcome,[5],inactive
same,outcome,[3],inactive
COS(=O)(=O)c1ccc(C)cc1,outcome,[6],inactive
same,outcome,[2],inactive
same,outcome,[7],inactive
same,outcome,[8],inactive
same,outcome,[5],inactive
same,outcome,[9],inactive
same,outcome,[3],inactive
O=C(O)C(F)(F)C(F)(F)C(F)(F)C(F)(F)C(F)(F)C(F)(F)C(F)(F)C(F)(F)C(F)(F)C(F)(F)F,AC50,[10],29.8 µM (active)
same,outcome,[10],inactive
same,outcome,[12],inactive
same,AC50,[13],33 µM (active) and 5.16 µM (active) and 5.38 µM (active)
same,AC50,[2],25.5 µM (active) and 13.3 µM (active)
same,outcome,[4],inactive
same,outcome,[14],inactive
same,outcome,[7],inactive
same,outcome,[8],inactive
same,outcome,[5],inactive
same,AC50,[9],13.5 µM (active)
same,outcome,[9],inactive
same,outcome,[3],inactive
same,AC50,[15],30.5 µM (active)
same,outcome,[15],inactive
same,AC50,[16],25.3 µM (active) and 5.25 µM (active) and 5.23 µM (active)
same,AC50,[17],30.7 µM (active)
same,outcome,[17],inactive
same,AC50,[18],32.3 µM (active)
same,outcome,[18],inactive
same,AC50,[19],29.7 µM (active)
same,outcome,[19],inactive
same,AC50,[20],29 µM (active)
same,outcome,[20],inactive
N#CCc1ccc(Cl)cc1,outcome,[6],inactive
same,outcome,[2],inactive
same,outcome,[4],inactive
same,outcome,[8],inactive
same,outcome,[5],inactive
same,outcome,[9],inactive
same,outcome,[3],inactive
COc1ccc(OC)c(C=O)c1,outcome,[6],inactive
same,outcome,[2],inactive
same,AC50,[4],6.5 µM (active)
same,outcome,[7],inactive
same,outcome,[8],inactive
same,outcome,[9],inactive
same,outcome,[3],inactive
CNC,outcome,[6],inactive
same,outcome,[7],inactive
same,outcome,[9],inactive
CCCCOCCOC(C)=O,outcome,[6],inactive
same,outcome,[2],inactive
same,outcome,[4],inactive
same,outcome,[5],inactive
same,outcome,[9],inactive
same,outcome,[3],inactive
CC(C#N)CCC#N (stereo unspecified),outcome,[6],inactive
same,outcome,[11],inactive
same,outcome,[2],inactive
same,outcome,[14],inactive
same,outcome,[9],inactive
same,outcome,[3],inactive
CCc1ccccc1C,outcome,[6],inactive
same,outcome,[2],inactive
same,outcome,[4],inactive
same,outcome,[8],inactive
same,outcome,[5],inactive
same,outcome,[9],inactive
same,outcome,[3],inactive
